The results in this text go back to PubChem BioAssay AID449762 (Southern Research Specialized Biocontainment Screening …, 2010).

Several values for one entry are separate records, joined by “and”; a condition that tells them apart may be missing. Identical values can stand only once. About 1,900 (0.58%) of roughly 330,000 compounds were called active. Roughly 4% stayed inconclusive and do not appear here. Rule as the data show it: inconclusive = inhibition above about 70% without an active follow-up result; inactive = below that. A selection follows. Potency and affinity values are given separately.

The nature of the assay: M. tuberculosis growth inhibition, HTS (AID 449762).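 Also: bacterial growth assessed after seven days of incubation.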 Particulars: M. tuberculosis H37Rv growth inhibition, 7H9 media; at 25 µM; stronger effect = higher value.
Usually inhibition stands for the change of the read-out against control, counted positive when it falls. With `O=S(=O)(NCc1ccccn1)c1ccc(Cl)s1`, the inhibition was 32.5% (inactive).

Consider `N/C(=N\OC(=O)Nc1ccc(Cl)cc1)c1ncc(C(F)(F)F)cc1Cl`, for which the inhibition was 3.09% (inactive).

On to `N/C(=N\OC(=O)Nc1ccccc1)c1ncc(C(F)(F)F)cc1Cl`, for which the inhibition was -4.86% (inactive).

As to `Cc1ccc(CNC(=O)CNC(=O)[C@@H]2Cc3ccccc3CN2C(=O)OC(C)(C)C)cc1`, the inhibition is 4.75% (inactive). In the case of `Cc1ccc(-c2cn(-c3ccccc3)c3[n+]2CCCS3)cc1`, the inhibition is 4.87% (inactive) and -0.5% (inactive).

On to `c1ccc(-c2cn(-c3ccccc3)c3[n+]2CCCS3)cc1`, for which the inhibition is -1.4% (inactive). For `Cc1ccccc1CNC(=O)Nc1ccc(Cl)cc1` the value was 8.74% (inactive).

As for `CCOC(=O)/C(=C/C=C/c1ccccc1)NC(=O)c1ccccc1`, the inhibition was 5.87% (inactive). Turning to `CCOC(=O)/C(=C\C=C\c1ccccc1)NC(=O)c1ccccc1`, the inhibition is -0.56% (inactive). On to `O=Cc1cccc(Oc2ccc([N+](=O)[O-])cc2[N+](=O)[O-])c1`, for which the inhibition was 6.01% (inactive). `Cc1nn(S(=O)(=O)N(C)C)c(C)c1CN1C(=O)c2ccccc2C1=O`: the inhibition was -3.78% (inactive). For `Cc1c(CN(C)C)c2c(n1C)C(=O)c1ccc(Br)cc1-2`, the inhibition was -6.76% (inactive). For `Cc1c(CN(C)C)c2c(n1Cc1ccccc1)C(=O)c1ccccc1-2` the value was -0.73% (inactive); for `CC(C)(C)[C@@H]1C=C(C(N)=O)O[C@H](OCc2ccc(CO)cc2)C1`, 3.59% (inactive); for `CCn1cc(/C=N\NC(=O)c2c[nH]c3ccccc23)c(C)n1`, 4.35% (inactive). For the molecule `COc1cccc2c(=S)c(CCC(C)=O)c(C)[nH]c12`, the inhibition is -1.19% (inactive). The value for `O=C(c1ccccc1)N1N=C(c2ccccc2)CC1(O)C(F)(F)F` (configuration not stated) was 17.4% (inactive); that for `O=C(c1ccccc1)N1N=C(c2ccc(F)cc2)CC1(O)C(F)(F)F` (configuration not stated) was 14.8% (inactive); that for `COc1ccccc1C1CCN(Cc2ccccc2)CC1` was -7.77% (inactive). For `COc1ccccc1C1CCN(Cc2ccc(Cl)c(Cl)c2)CC1` the value was 6.04% (inactive); for `CCCn1c(=S)[nH]c2cc(C(=O)NCC3CCCO3)ccc2c1=O` (configuration not stated), -7.34% (inactive); for `COc1ccc(C=Nc2cccc3c(=O)[nH][nH]c(=O)c23)c2ccccc12`, -1.04% (inactive).

For the molecule `COC(=O)N/N=C/c1cc(Br)ccc1O`, the inhibition was -4.56% (inactive). For `Cc1ccc(C)c(/C=N/NC(=S)NC(C)C)c1` the value was -0.52% (inactive); for `CC(C)NC(=S)N/N=C/c1ccc(C(C)(C)C)cc1`, 3.03% (inactive). The value for `Cc1ccc(/C=N/NC(=O)C(=O)N/N=C/c2ccc(C)o2)o1` was -4.38% (inactive); that for `COC(=O)c1nonc1NCn1nnc2ccccc21` was -13.7% (inactive).
